Source: PubChem
Shown are actives, neighbours in structure and some others; about 2.1% of the full set was active somewhere.
FUS suppressor: suppressors of FUS proteinopathy in yeast | Potency, µM (top dose mostly 76.6 µM), usual class: activators | S. cerevisiae FUS-expressing, growth rescue, OD600, 24 h | AID 1347120 | 0.24% of 390,000 active; note: nearly all actives have a fitted effect of over 55% in size
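Yeast expressing FUS under galactose induction, OD 0.005 in 2% galactose medium; compounds in a dilution series, 24 h at 30C. Growth rescue by absorbance at 600 nm; CP55940 positive control, DMSO negative.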
Abeta rescue: restores growth of yeast expressing A-beta42 peptide | yeast expressing A-beta42, growth rescue, OD600, 48 h; response scale: 0% DMSO, 100% iron-clioquinol control | Potency, µM (titrated, usually from 46.1 µM), hits mostly activators | 0.063% of 410,000 active; note: nearly all actives have a fitted effect of over 55% in size
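Yeast growth medium received pinned compounds, then yeast cells expressing toxic A-beta were added; plates incubated at 30 C for 48 hr. Growth read as absorbance at 600 nm, normalized to DMSO and equimolar FeCl3 plus clioquinol controls.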
TDP-43 yeast inh: inhibitors of TDP-43 toxicity in yeast; Potency, µM (doses to about 46.1 µM), most hits filed as activators; 1.8% of 410,000 active; TDP-43 expressing yeast growth rescue, BacTiter-Glo, 24 h; note: nearly all actives have a fitted effect of over 50% in size
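Cell-based yeast growth screen: TDP-43 expression induced in galactose, inoculum OD600=0.02 after raffinose pregrowth to mid-log. Read-out BacTiter-Glo luminescence at 24 hr, 30 deg C; inhibition of toxicity seen as signal increase.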
aSyn rescue: rescues yeast growth from alpha-synuclein toxicity | Yeast expressing alpha-synuclein, growth rescue, BacTiter-Glo, 24 h | Potency, µM (doses to about 46.1 µM), most hits filed as activators | 0.14% of 370,000 active | AID 652106; note: nearly all actives have a fitted effect of over 65% in size
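Readout is rescue of growth in alpha-synuclein-expressing yeast, so inhibitors of toxicity appear as activators. Growth after 24 hr at 30 deg C in galactose medium is quantified by luminescence.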
Numbers stand for hits; – = inactive; ? = inconclusive; · = no result given; [ ] = another dose, or the depositor's remark. Calls come from the whole dose curve; as a rule, active = well fitted curve in the direction sought with a large enough effect; inconclusive = small, poorly fitted or top-dose-only effect, or another doubt; inactive = no such curve, though single readings can be large; an effect the other way counts as inactive or inconclusive.

SMILES	FUS suppressor	Abeta rescue	TDP-43 yeast inh	aSyn rescue
Cc1cc(Nc2ncc(Cl)cc2Cl)n(-c2ccccc2)n1	–	–	7.1µM	–
Cc1ccc(C)c(Sc2ccc(NC(=O)CCl)cc2)c1	–	–	8.9µM	–
CC(=O)NCCc1nc(-c2ccc(Cl)cc2)no1	–	–	–	–
Cc1ccc(CN=c2c([N+](=O)[O-])nn(-c3cccc(C)c3)n2O)cc1	–	–	15.8µM	–
Oc1cccc2c(NC(=S)Nc3ccc(SC(F)F)cc3)cccc12	–	–	11µM	–
COc1cc(/C=C/[N+](=O)[O-])ccc1OC(=O)/C=C/c1ccc(F)cc1	–	–	0.71µM	–
Cc1ccccc1Oc1ncnc2sccc12	–	–	11.2µM	–
O=C(CSc1nccn1-c1ccc(Cl)cc1)Nc1cccc2ccccc12	–	–	11µM	·
COCCNC(=S)N/N=C(\C)c1cccc(C(F)(F)F)c1	–	11.2µM	–	–
C=CCn1c(COc2ccccc2)nnc1SCC(=O)Nc1ccc(Oc2ccccc2)cc1	–	·	·	·
O=C1OCC(c2ccccc2)=C1c1ccccc1	–	–	18µM	–
NC(=O)Nc1ccc(C(=O)OCC(=O)c2c[nH]c3ccccc23)cc1	–	–	–	–
CC(C)(CC(=O)O)Cc1nc(-c2ccc(Cl)cc2)no1	–	–	31.6µM	–
CCOC(=O)[C@]12CCCC=C1N(CCCOC)C(=O)[C@@H]2CC(=O)N1CCCCC1	–	·	·	·
Cc1cc2oc(=O)cc(-c3ccccc3)c2c(C)c1-c1ccc(O)cc1	?	–	14.1µM	–
O=C(CCn1nnc(-c2cccs2)n1)NCc1cccs1	–	·	·	·
Cc1cc(-c2ccc(S(=O)(=O)Nc3ccccc3C)cc2)on1	–	–	–	·
CS(=O)(=O)Nc1cccc(NC(=O)c2cccc3c(-c4ccc(F)c(F)c4)coc23)c1	20µM	–	–	–
C[C@H](O)[C@@H]1CN2CCc3c([nH]c4cccc(-c5ccc6c(c5)OCO6)c34)[C@@H]2C[C@@H]1N(C)C(=O)c1ccco1	–	·	·	·
Cc1ccc(C2=NN(C(=O)CCl)C(c3cccs3)C2)o1 (stereo not given)	–	–	20µM	–
O=C1CC(c2ccco2)c2ccc3ccccc3c2N1 (stereo not given)	–	–	12.6µM	–
CO[C@H]1/C=C\O[C@@]2(C)Oc3c(C)c(O)c4c(O)c(c(C=NN5CCN(C6CCCC6)CC5)c(O)c4c3C2=O)NC(=O)C(C)=CC=C[C@H](C)[C@H](O)[C@@H](C)[C@@H](O)[C@@H](C)[C@H](OC(C)=O)[C@H]1C	·	·	·	–
COc1ccc(Oc2nnnn2-c2ccccc2)cc1	–	–	11µM	–
O=[N+]([O-])c1ccc(O)c2ncccc12	–	–	–	–
O=C(O)CCCCCCCCc1cn(CCc2c[nH]c3ccccc23)nn1	–	–	13µM	–
SMILES	FUS suppressor	Abeta rescue	TDP-43 yeast inh	aSyn rescue
CC(C)N1CCCCC(NC(=O)c2ccc(Cl)cc2Cl)C1=O (stereo not given)	–	·	·	·
Fc1cccc(-c2oncc2-c2nnnn2-c2ccc(Cl)cc2)c1	–	–	11µM	–
Cc1cc2occ(CC(=O)N(C)CC(=O)Nc3c(C)cccc3C)c2cc1C	–	–	–	–
CCOc1ccc(-n2c(SCC(=O)Nc3cccc4ccccc34)nnc2-c2ccncc2)cc1	–	·	·	·
O=C(NCc1cccnc1)O[C@H]1CC[C@@]23CCCN2C(=O)CCC[C@H]3C1	–	·	·	·
COc1cc(Nc2nc(SCC(=O)c3ccc(Cl)c(Cl)c3)nc3ccccc23)cc(OC)c1	–	–	13µM	·
Oc1ccc(N=Nc2ccc3c(c2)OCCO3)c2ncccc12	–	?	22.4µM	?
Nc1nc(NCc2ccc(Cl)cc2Cl)c2[nH]cnc2n1	·	·	·	–
CNc1ccc(C=O)cc1Br	·	·	·	–
CCCC(=O)Oc1c(Sc2ccc(C)cc2)c(C)nn1-c1ccccc1	–	–	11.2µM	·
Cc1ccc(Sc2ccc(N)cc2C#N)cc1	·	–	22µM	–
N/C(=N\OC(=O)c1cccc(Br)c1)c1ccccn1	–	–	11µM	–
COC(=O)c1ccc(NC(=O)COc2ccccc2C(=O)Nc2ccccc2)cc1	·	·	·	–
CCSc1ncc(Cl)c(C(=O)Nc2sc3c(c2C(=O)NCCOC)CCCC3)n1	·	·	·	–
COc1ccc(Br)c(C(=O)N2CCN(S(=O)(=O)/C=C/c3ccccc3)CC2)c1	–	–	12.6µM	–
COc1ccc(-c2n[nH]c(C)c2-c2cnn(-c3ccccc3)c2)c(O)c1	?	–	22µM	–
Cc1cccc(C)c1OCc1cc(=O)n2c3c(sc2n1)CCCC3	–	–	35µM	·
CCc1ccc(CN(C)C(=O)CCc2nc3ccccc3n(-c3ccc(OC)cc3)c2=O)cc1	?	–	18µM	–
Cc1ccccc1Nc1nnc(SCC(=O)Nc2ccccc2[N+](=O)[O-])s1	–	–	16µM	–
COc1ccc(CCNc2nc(SCc3ccccc3Cl)nc3ccccc23)cc1OC	–	–	–	·
O=C(N/N=C\c1c(O)ccc2ccccc12)c1cncc(Br)c1	–	?	–	20µM
Cc1ccc(C(=O)O)cc1-n1c(C)ccc1-c1ccccc1	–	–	–	·
O=C(NNC(=O)c1csc(-c2cccs2)n1)c1ccc(Cl)cc1	–	–	22.4µM	–
O=C(Nc1cccc(C(F)(F)F)c1)c1cccc2c(-c3cccnc3)coc12	–	–	15.8µM	–
Cc1cccc(NS(=O)(=O)c2ccc3c(c2)[C@H]2C=CC[C@H]2[C@@H](c2ccc(F)cc2)N3)c1	?	–	–[9.22 µM]	·
SMILES	FUS suppressor	Abeta rescue	TDP-43 yeast inh	aSyn rescue
Cc1cc2cc(C(=O)N3CCc4c([nH]c5ccccc45)C3c3ccccn3)ccc2o1 (stereo not given)	?	–	25.1µM	?
CC1=C(c2ccc(C(C)C)cc2)S(=O)(=O)N=C1N1CCN(c2ccccc2F)CC1	?	–	–	·
Cc1ccc(C)c(CNC(=O)c2sc3ncnc(N(C)C4CCCCC4)c3c2C)c1	–	–	22.4µM	·
c1ncc2snnc2n1	·	·	·	–
O=C(Nc1ccc(F)cc1)C1CCCCC1	–	–	–	–
Cc1cccc(CCNC(=O)c2ccc(Sc3ccccc3Cl)c([N+](=O)[O-])c2)c1	–	·	·	·
Cc1ccc(Nc2cc(C)c(O)c(C)c2)cc1	–	–	13µM	–
Cc1cc2nc3c(nc2cc1C)C1(C(=O)O)CCC3(C)C1(C)C (stereo not given)	–	–	20µM	–
COc1ccccc1C1=CC(=O)C[C@H](c2ccc3c(c2)OCO3)C1	–	–	?	–
C/C(=N\OC(=O)NC1CCCCC1)c1sc(-c2ccccc2)nc1C	–	–	20µM	·
CN1C(=O)c2cc(NC(=O)Cc3cccs3)ccc2OC[C@@H]2O[C@@H](CC(=O)N[C@H]3CCN(Cc4ccccc4)C3)CC[C@@H]21	–	·	·	·
O=C(OCC(=O)c1c[nH]c2ccccc12)c1cncc(Br)c1	–	–	11.2µM	–[1.84 µM]
Cc1[nH]n(-c2ccccc2)c(=O)c1/C=N/N1C(=O)c2ccc3c4c(ccc(c24)C1=O)CC3	–	8.91µM	5.01µM	25.1µM
CC(C)Sc1ncc(Cl)c(C(=O)Nc2ccc(S(=O)(=O)N3CCCCC3C)cc2)n1 (stereo not given)	?	–	–	·
O=C(c1ccc(CS(=O)c2ccccc2Cl)o1)N1CCN(c2ccccc2F)CC1 (stereo not given)	–	–	13µM	·
CCS(=O)(=O)N1CCCc2cc(C(=O)Nc3cc([N+](=O)[O-])ccc3C)ccc21	–	–	–	·
